# An excerpt weighted towards active compounds, which were near 10% of everything screened.
# HEK cytotox = Cytotoxic Profiling in HEK 293 Cell Line of Diverse Libraries Using Quantitative High-Throughput Screening; HEK 293 viability, ATP luminescence (CellTiter-Glo), 48-72 h; Potency, µM (series often up to 115 µM), inactives show at the highest dose activity change, negative = cytotoxicity, actives largely listed as inhibitors; 94,000 tested, 6.6% active; AID 1345083, 2018; note: nearly all actives have a fitted effect of over 60% in size
#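 Pintool-delivered compounds were incubated with HEK 293 cells (250 cells/well) at 37 degree Celsius for 48 or 72 hr. ATP-dependent luminescence (CellTiter-Glo) then reported remaining viable cells.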
# Luciferase inh = Firefly luciferase inhibition profiling of diverse chemical library using quantitative high-throughput screening. Luciferin 4-monooxygenase (Photinus pyralis), P08659. purified P. pyralis luciferase, luminescence, biochemical. Potency, µM (top dose mostly 115 µM), usual class: inhibitors. 76,000 tested, 2.5% active. AID 1347043, 2019; note: nearly all actives have a fitted effect of over 65% in size
#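 Purified 10nM P. pyralis luciferase with 10uM D-luciferin and 10uM ATP in 50mM Tris acetate pH 7.5, 10mM Mg acetate, 0.01% Tween-20, 0.05% BSA. qHTS titration; luminescence read by CCD imager.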
# GPT2 inh = Primary qHTS assay for inhibitors of Glutamate pyruvate transaminase 2 (GPT2); Alanine aminotransferase 2 (Homo sapiens), Q8TD30; Recombinant GPT2, coupled pyruvate oxidase/HRP Amplex Red fluorescence; Potency, µM (titrated, usually from 57.7 µM), inactives show at the highest dose activity change, negative = inhibition, most hits filed as inhibitors; 100,000 tested, 0.25% active; AID 1671188, 2021; note: nearly all actives have a fitted effect of over 60% in size
#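 Recombinant GPT2 (10ng/uL) with 250uM a-KG and 2mM L-alanine, 30 min at room temperature, in HEPES pH 7.5 buffer. Pyruvate detected by pyruvate oxidase/HRP/Amplex Red fluorescence after 30 min in the dark; AOA (50uM) as positive control.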
# NPR1 antag = Natriuretic polypeptide receptor (hNpr1) antagonism - Primary qHTS. HEK293 hNpr1 GloSensor cGMP, ANP-stimulated luminescence. Potency, µM (titrated, usually from 46.3 µM), without a hit: at the highest dose activity change, negative = inhibition, most hits filed as inhibitors. 76,000 tested, 1.6% active. AID 1347048, 2019; calls by dose curve; note: nearly all actives have a fitted effect of over 60% in size
# Target sequence (P16066 whole entry, looked up): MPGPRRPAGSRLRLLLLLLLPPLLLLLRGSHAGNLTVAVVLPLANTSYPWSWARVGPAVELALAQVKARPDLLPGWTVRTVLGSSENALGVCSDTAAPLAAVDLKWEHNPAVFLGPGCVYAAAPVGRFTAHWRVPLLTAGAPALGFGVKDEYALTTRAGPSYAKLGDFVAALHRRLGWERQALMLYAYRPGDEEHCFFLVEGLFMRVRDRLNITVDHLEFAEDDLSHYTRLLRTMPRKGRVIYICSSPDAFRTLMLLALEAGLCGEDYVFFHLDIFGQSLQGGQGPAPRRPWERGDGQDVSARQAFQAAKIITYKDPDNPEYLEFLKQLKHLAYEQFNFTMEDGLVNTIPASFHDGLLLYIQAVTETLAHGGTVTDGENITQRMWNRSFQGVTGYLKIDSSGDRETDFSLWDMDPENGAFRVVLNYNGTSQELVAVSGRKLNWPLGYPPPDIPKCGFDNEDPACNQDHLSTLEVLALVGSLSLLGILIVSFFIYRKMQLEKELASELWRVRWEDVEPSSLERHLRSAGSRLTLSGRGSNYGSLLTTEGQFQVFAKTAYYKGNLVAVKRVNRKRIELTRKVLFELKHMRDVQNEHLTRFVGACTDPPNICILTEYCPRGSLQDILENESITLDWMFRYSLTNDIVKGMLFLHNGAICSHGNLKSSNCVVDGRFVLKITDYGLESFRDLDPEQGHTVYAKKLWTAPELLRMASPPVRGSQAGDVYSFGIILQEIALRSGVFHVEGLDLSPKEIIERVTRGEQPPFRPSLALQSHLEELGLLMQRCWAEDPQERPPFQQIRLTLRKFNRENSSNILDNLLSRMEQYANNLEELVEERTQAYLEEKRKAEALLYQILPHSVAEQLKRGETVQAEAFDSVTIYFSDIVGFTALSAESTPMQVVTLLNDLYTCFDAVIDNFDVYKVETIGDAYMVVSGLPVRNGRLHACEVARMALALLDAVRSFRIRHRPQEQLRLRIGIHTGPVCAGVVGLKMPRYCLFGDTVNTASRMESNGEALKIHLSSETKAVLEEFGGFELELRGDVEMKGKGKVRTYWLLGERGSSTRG
#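 Compound pre-incubated 30 min at room temperature on GloSensor-loaded HEK293 cells stably carrying hNpr1 and the pGS-40F cGMP biosensor. Stimulation uses hNppA at 0.1 nM final; luminescence is taken at baseline and 20 min post-agonist.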
# 3T3 cytotox = Cytotoxic Profiling in NIH 3T3 Cell Line of Diverse Libraries Using Quantitative High-Throughput Screening. Potency, µM (top dose mostly 96.7 µM), without a hit: at the top dose activity change, negative = cytotoxicity, hits mostly inhibitors. NIH 3T3 viability, CellTiter-Glo ATP luminescence, 48-72 h. AID 1345082, 2018. 94,000 tested, 4.3% active; note: nearly all actives have a fitted effect of over 55% in size
#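 First NIH 3T3 cells are plated at 400 cells/well; next compound is pinned in; then plates incubate 48 or 72 hr at 37 °C; finally CellTiter-Glo is added and luminescence read after 10 min.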
# * marks the source's active call; other numbers are inactive results; i = inactive; ? = inconclusive; / = not tested or not shown; [ ] = dose if it differs, or a comment. Unless noted, calls come from the whole dose curve; as a rule, active = well fitted curve in the direction sought with a large enough effect; inconclusive = small, poorly fitted or top-dose-only effect, or another doubt; inactive = no such curve, though single readings can be large; an effect the other way counts as inactive or inconclusive. % is set by controls: 0 for no effect and ±100 for the full control effect; potency is the fitted concentration of half-maximal effect.
SMILES,HEK cytotox,Luciferase inh,GPT2 inh,NPR1 antag,3T3 cytotox
Nc1cc(C(=O)N2CCc3onc(-c4ccc(-c5ccccc5)cc4)c3C2)[nH]n1,18µM*,?,i,13µM*,?
Cc1cc2ccccc2nc1-c1cccc(O)c1,?,i,1%,-2%,?
CC#CCn1cc2c3c(cccc31)[C@H](CC(C)C)N[C@H](C(=O)NCCNC(C)=O)C2,100µM*,i,1%[88.5 µM],-2%[70.6 µM],?
COc1cccc(-c2cc3c(=O)n(CCNC(=O)c4cccnc4)ccn3n2)c1,3%,?,i,-18%,-4%
O=C(c1ccccc1F)N1CC(Oc2ccc(-c3nc(-c4ccccc4)no3)cc2)C1,28µM*,?,-12%,7.1µM*,45µM*
COc1ccc(-c2nc(C(C)C)nc3c2CCN(C(=O)C(C)(C)C)CC3)cc1,?,i,?,5%,-33%
O=C(C1CCCC1)N1CC2(CCN(C3CCCCC3)CC2)Cc2ccccc21,?,/,-4%,/,?
Clc1cc2c(NC3CCCC3)nnc(-c3ccncc3)c2cc1Cl,/,/,-4%[17.1 µM],/,/
COc1ccccc1NC(=O)Nc1cccc(-c2ccc(N3CCCCC3)nn2)c1,?,0.71µM*,-6%,?,?
CC1Oc2ccc(NS(=O)(=O)c3ccc(F)cc3)cc2CN(Cc2ccc(F)cc2)C1=O (centres undefined),45µM*,i,i,-23%,?
O=C(NCc1ccc(Cl)cc1)c1ccc2nnc(-c3ccc(Cl)cc3Cl)n2c1,?,/,0%,/,32µM*
CC(C)C(=O)N1CCN(c2nc3c(s2)CC(C(=O)Nc2ccc(Cl)cc2)CC3)CC1 (centres undefined),?,i,2%,-17%,-18%
Cc1nc(CN2C(=O)OC3(CCN(C(=O)c4cccnc4)CC3)C2(C)c2ccccc2)cs1 (centres undefined),i,i,-1%,-2%,45µM*
CCOC(=O)C1CCN(C(=O)C2CCc3nnc(C4CCN([S+](C)(=O)[O-])CC4)n32)CC1 (centres undefined),i,/,i,/,-6%
O=C([C@H]1CCCN1C(=O)C1CCCC1)N1CCC(N2CCOC2=O)CC1,-4%,/,i,/,-1%
CC1=C[C@@H](CNC(=O)c2ccncc2)[C@H](C(C)C)C[C@H]1Cc1nnc(-c2ccncc2)o1,79µM*,i,i,?,?
O=C(NCC1CCCN(Cc2ncccn2)C1)c1ccc(-c2ccccc2)cc1 (centres undefined),?,i,?,-1%,-9%
CCn1c(C2CCCN(C(=O)Nc3ccccc3F)C2)nn(C)c1=O (centres undefined),-8%,/,i,/,-18%
COc1ccccc1-c1cnc2n[nH]c(-c3ccc4c(c3)OCO4)c2n1,35µM*,i,?,?,35µM*
CCC(CC)n1c(=O)n(Cc2ccc(C(=O)N(C)C)o2)c2cc(C(=O)O)cnc21,-9%,i,-12%,0%,-10%
Fc1ccccc1-c1cc2c(cn1)CN(Cc1cccnc1)CCN2,?,32µM*,4%[88.5 µM],-9%[70.6 µM],-22%[138 µM]
COCC(=O)N1CCCC1C(=O)N1CCC(N2Cc3cccn3C2=O)CC1 (centres undefined),i,/,-12%,/,-14%
Cc1ccccc1Nc1cnc2ccc(N3CCOCC3)nn12,56µM*,i,?,?,?
O=C1COc2ccc(Nc3ccccc3)nc2CN1Cc1ccccc1,?,i,-7%[88.5 µM],-3%[70.6 µM],?
COc1ccccc1CN[C@H]1Cc2ccc(cc2)Nc2cc(ccc2OC)C[C@H](C(=O)NCc2ccccc2)N(C)C1=O,40µM*,i,-28%,3%,?
SMILES,HEK cytotox,Luciferase inh,GPT2 inh,NPR1 antag,3T3 cytotox
CN1CCCCCCN(C(=O)CCCc2ccccc2)[C@H]2CCC[C@H]2C1=O,?,i,i,0%,-25%
COc1ccc(-c2ccc(C(=O)Nc3ccccc3F)c(Cl)c2)nn1,?,/,/,/,-26%
CCC(CC)C(=O)N1CCC(Oc2nccnc2N(C)C)C1 (centres undefined),?,35µM*,i,2%,0%
O=C(NCC(=O)N1CCCCC1)c1ccc(-c2cnc3ccccc3c2)cc1,45µM*,/,-23%,/,?
COc1ccc(/C=C/CN2CCN(Cc3ccccc3)CC(O)C2)cc1 (centres undefined),?,i,3%,3%,-24%
Cc1oc(C(O)c2ccccc2)nc1C(=O)Nc1ccc(C(=O)Nc2ccccc2)cc1 (centres undefined),32µM*,?,2%[88.5 µM],?,45µM*
COCCNC(=O)C1(C)CN(Cc2ccccc2)Cc2ccc(Nc3ccccc3)nc21 (centres undefined),?,i,2%[88.5 µM],-2%[70.6 µM],?
Cc1cccc(C(=O)N2CCC[C@H]2c2nc(-c3ccccc3Cl)no2)c1,?,?,0%,-14%,?
COc1ccc(CC(=O)NCCNC(=O)c2ccc(-c3cccc(OC)c3)cc2)cc1,?,/,/,/,-20%
Cc1nn2c(c1-c1ccccc1[S+](C)(=O)[O-])N(Cc1ccccc1F)CCC2,?,i,i,-8%[70.6 µM],32µM*
C#CCNC(=O)c1nc(-c2cccnc2)c2ccccn12,-23%[172 µM],i,i,0%[70.6 µM],89µM*
O=C(COc1ccccc1)N1CCOc2ccc(CN3CCc4ccccc4C3)cc2C1,32µM*,i,i,?,?
COc1cccc(CNC(=O)c2cn3cc(-c4ccc(C(F)(F)F)cc4)sc3n2)c1,-3%,/,i,/,-14%
Cn1ncc2c(C(=O)N3CCN(Cc4ccccc4)CC3)cc(-c3ccccc3C(F)(F)F)nc21,45µM*,/,/,/,?
Cn1ccc(C(=O)N2CC(COc3ccccc3)C3(C2)CN(c2ccccc2)C3)n1 (centres undefined),?,i,-15%[88.5 µM],-1%[70.6 µM],100µM*
CCn1cc(S(=O)(=O)N2CCCC(Cc3ncc(C)n3CC3CC3)C2)cn1 (centres undefined),-29%,i,i,-22%,-20%
O=C(Cn1cccc1-c1nc(-c2ccc(F)cc2)no1)N1CCN(c2ccccc2F)CC1,?,i,i,-14%,-12%
COc1ccc(-c2ccc3c(c2)C(=O)N2CCN(C(=O)c4cccc(F)c4)C[C@@H]2C(=O)N3)cc1,?,?,-27%,-7%,-31%
COc1cccc(-c2ccc(C(=O)N3CCC(NC(=O)c4ccccc4Cl)CC3)cc2)c1,40µM*,/,-5%,/,?
Cc1ccc(CN(C(=O)c2ccco2)c2ccc(CC(=O)N(C)Cc3ccccc3)cc2)cc1,32µM*,i,-3%,-20%,?

# Source: PubChem (National Center for Advancing Translational Sciences (NCATS))
